# From the supplement of paper PMC4954754
# ± gives the uncertainty stated by the source.
# Test system: HEK293T-Rex XBP1-RLuc
# Test: XBP1-RLuc splicing reporter activation, triplicate, relative to 500 nM thapsigargin (% of thapsigargin); higher = stronger IRE1/XBP1s reporter activation
# Settings: 6.8 µM; 18 h; screen: confirmation
# Experimental: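 HEK293T-Rex cells stably expressing the ERSE-firefly luciferase (BiP promoter, ATF6-preferring) or XBP1-splicing Renilla luciferase (IRE1/XBP1s) reporter, 1536-well plates, compound at 6.8 µM for 18 hr at 37 °C; luminescence read […] and expressed as % activation = 100*(compound - median DMSO)/(median 500 nM thapsigargin - median DMSO). Primary screen was single-pass; confirmation screen in triplicate (mean ± SD).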
row,Compound,XBP1-RLuc splicing reporter activation
1,OCCNc1nc(Nc2ccc(Cl)c(Cl)c2)nc2ccccc12,42.7 ± 1.8
2,Cc1ccc(O)c(NC(=O)c2cc(-c3ccco3)on2)c1,19 ± 4.5
3,O=[N+]([O-])c1ccccc1NC(=S)N/N=C/c1ccc(O)c(O)c1,8.61 ± 0.81
4,Nc1nc(Nc2ccc(Cl)cc2)nc2ccccc12,8.65 ± 0.74
5,O=C1N/C(=C/c2ccc(O)cc2)C(=O)N1Cc1ccc(Br)cc1,33.3 ± 4.9
6,Cc1ccc(Nc2nc(N)c3ccccc3n2)cc1Cl,8.06 ± 2.4
7,O=C(NCCCn1ccnc1)c1cc(-c2cccs2)on1,7.54 ± 0.78
8,Nc1ccc2nc(-c3ccc(Br)cc3)[nH]c2c1,12.5 ± 2
9,O=C(N/N=C/c1ccc(Cl)cc1)c1n[nH]c2c1CCCC2,3.79 ± 8.1
10,Nc1ccc2nc(/C=C/c3ccccc3)[nH]c2c1,13.7 ± 0.35
11,Oc1cccc(Nc2nc(-c3ccc(O)c(O)c3)cs2)c1,17.5 ± 0.67
12,CCCCNNC(=O)c1ccc(Br)cc1,9.12 ± 0.67
13,CCOc1cccc(/C=C2\NC(=S)N(C)C2=O)c1O,-2.09 ± 0.54
14,Oc1ccc(/C=N/Nc2cccc(Cl)n2)c(O)c1,10.9 ± 0.95
15,O=C(/C=C/c1ccco1)Nc1ccc(Br)cc1Cl,-0.469 ± 0.9
16,O=c1[nH]c(COc2ccccc2)nc2sc3c(c12)CCCC3,4.82 ± 0.69
17,N#Cc1c(NC(=O)c2cccc(F)c2)sc2c1CCC2,2 ± 0.56
